Tests used:
Conditions in all cases: concentration: 1 μM,replicates: in singlicate; n = 1
[1] = tested on: DYRK1B
[2] = tested on: DYRK2
[3] = tested on: EGFR
[4] = tested on: EIF2AK1
[5] = tested on: EPHA1
[6] = tested on: EPHA2
[7] = tested on: EPHA3
[8] = tested on: EPHA4
[9] = tested on: EPHA5
[10] = tested on: EPHA6
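Note: KINOMEscan kinase panel screen.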

SMILES | %Inh [1] [%] | %Inh [2] [%] | %Inh [3] [%] | %Inh [4] [%] | %Inh [5] [%] | %Inh [6] [%] | %Inh [7] [%] | %Inh [8] [%] | %Inh [9] [%] | %Inh [10] [%]
CCn1c(-c2nonc2N)nc2cncc(Br)c21 [SB-738004] | 29 | 73 | 15 | 0 | 0 | 41 | 29 | 16 | 0 | 4
C[C@@H]1CCN(C(=O)N2CCCC2)C[C@@H]1N(C)c1ncnc2[nH]ccc12 | 0 | 0 | 0 | 23 | 1 | 0 | 0 | 16 | 8 | 20
c1ccc(Oc2ccc(Nc3ccnc4ccc(-c5ccccn5)cc34)cc2)cc1 [GW407034] | 0 | 0 | 82 | 0 | 31 | 13 | 0 | 7 | 90.6 | 2
Cc1ccc2c(-c3ccnc(Nc4ccc(C(F)(F)F)cc4)n3)cnn2n1 [GW819776] | 65 | 29 | 0 | 0 | 0 | 0 | 0 | 8 | 1 | 8
Cc1ccc(CC(=O)N2CCc3cc(-c4cn(C)c5ncnc(N)c45)ccc32)cc1 [GSK2634758] | 0 | 7 | 27 | 46 | 0 | 2 | 0 | 0 | 0 | 0
CNC(=O)c1ccccc1Nc1nc(Nc2cccc(CS(C)(=O)=O)c2)ncc1C.O=CO [GSK1520489] | 83 | 97 | 99 | 0 | 99.6 | 99.1 | 91.8 | 88 | 93 | 90
CC(C)c1nc(-c2cccc(NS(=O)(=O)c3ccccc3)c2)c(-c2ccnc(Nc3ccc4c(c3)CN(C)CC4)n2)s1 [GSK1649598] | 20 | 23 | 84 | 95.1 | 93.2 | 33 | 44 | 21 | 0 | 66
Cl.Cl.NC[C@H](CC1CCCCC1)NC(=O)c1ccc(-c2ccnc3[nH]ccc23)s1 [GSK1581428] | 27 | 80 | 28 | 0 | 7 | 0 | 17 | 5 | 0 | 27
CCCC(=O)Nc1n[nH]c2ncccc12 [SB-601436] | 0 | 2 | 11 | 0 | 8 | 0 | 0 | 14 | 0 | 25
CCn1c(-c2nonc2N)nc2cncc(CNC3CCNCC3)c21.Cl [SB-747651] | 12 | 25 | 35 | 2 | 6 | 0 | 0 | 9 | 0 | 3
COC(=O)c1cccc(NC(=O)NC2CCN(c3ccnc(Nc4cc(OC)c(OC)c(OC)c4)n3)C2)c1 (stereo not shown) [GSK1379767] | 15 | 2 | 33 | 0 | 0 | 16 | 15 | 6 | 0 | 0
NC(=O)c1ccc(-c2cc3ncnc(SCC(=O)O)c3s2)cc1 | 57 | 47 | 0 | 0 | 0 | 0 | 0 | 17 | 0 | 21
Cc1n[nH]c2cc(Nc3ccnc(Nc4cccc(CN5CCOCC5)c4)n3)ccc12 [GW682569] | 4 | 25 | 22 | 0 | 52 | 14 | 25 | 17 | 0 | 17
CSc1nccc(-c2c(-c3ccc(F)cc3)ncn2CCCN2CCOCC2)n1.Cl [SB-217146] | 12 | 12 | 0 | 0 | 0 | 0 | 0 | 7 | 0 | 0
C[C@@H](Oc1cc(-n2cnc3ccc(-c4ccncc4)cc32)sc1C(N)=O)c1ccccc1Cl [GSK483724] | 91.5 | 48 | 36 | 4 | 17 | 19 | 0 | 2 | 0 | 16
Cn1ccc2ncnc(Oc3ccc(NC(=O)Nc4cccc(C(F)(F)F)c4)c(Cl)c3)c21 | 49 | 0 | 5 | 0 | 54 | 94.5 | 97.6 | 88 | 84 | 99.7
CCNCC(Cc1ccccc1)NC(=O)c1cc(Br)c(-c2ccnc3[nH]ccc23)s1.Cl.Cl (stereo not shown) [GSK1383280] | 53 | 31 | 28 | 0 | 25 | 24 | 45 | 0 | 0 | 7

SMILES | %Inh [1] [%] | %Inh [2] [%] | %Inh [3] [%] | %Inh [4] [%] | %Inh [5] [%] | %Inh [6] [%] | %Inh [7] [%] | %Inh [8] [%] | %Inh [9] [%] | %Inh [10] [%]
COc1cc(Nc2nccc(N3CCC(NC(=O)c4cccc(C#N)c4)C3)n2)cc(OC)c1OC (stereo not shown) [GSK1379751] | 15 | 0 | 29 | 0 | 11 | 2 | 0 | 4 | 0 | 0
CN1CCN(CCCNc2nccc(-c3c(-c4ccc(F)cc4)nn4cc(C(N)=O)ccc34)n2)CC1 [GW622475] | 100 | 19 | 38 | 8 | 51 | 28 | 31 | 0 | 0 | 21
OCCn1cc(-c2cnc3nnn(Cc4ccc5ncccc5c4)c3n2)cn1 | 19 | 0 | 0 | 0 | 0 | 0 | 0 | 0 | 0 | 0
O=C(Nc1cccc(C(F)(F)F)c1)c1cccc(Oc2ccc3nccn3n2)c1 | 14 | 6 | 13 | 0 | 7 | 42 | 11 | 17 | 11 | 10
O=C(Nc1ccccc1)c1cccc(Oc2ccc3nccn3n2)c1 | 28 | 0 | 3 | 0 | 7 | 19 | 0 | 4 | 0 | 2
CC(=O)c1c(-c2ccncc2)[nH]c(-c2ccncc2)c1C [GW493036] | 100 | 92.3 | 37 | 17 | 19 | 6 | 0 | 0 | 0 | 0
Cn1ccc2ncnc(Oc3ccc(NC(=O)Nc4cc(C(C)(C)C)on4)c(Cl)c3)c21 | 39 | 23 | 50 | 3 | 71 | 85 | 93.4 | 68 | 58 | 99.6
Cc1cccc(-c2nc(Nc3ccncc3)c3sccc3n2)n1 [GW869641] | 9 | 35 | 16 | 17 | 0 | 0 | 26 | 8 | 23 | 16
O=c1[nH]cc(-c2ccc(O)cc2)c2sc(-c3ccncc3)cc12 [GSK1033723] | 84 | 87 | 32 | 12 | 8 | 10 | 0 | 10 | 0 | 6
COc1cc2ncn(-c3cc(OCC4CCCCC4)c(C(N)=O)s3)c2cc1OC [GSK204559] | 11 | 33 | 38 | 1 | 3 | 4 | 14 | 10 | 0 | 11
Cl.Nc1n[nH]c2cc(-c3ccccn3)ccc12 [GSK2189892] | 10 | 22 | 38 | 0 | 7 | 23 | 0 | 1 | 0 | 0
Cc1cccc2c(-c3ccncc3)c(-c3ccc(F)cc3)nn12.Cl [GW461487] | 0 | 10 | 19 | 0 | 3 | 5 | 0 | 0 | 0 | 6
FC(F)(F)c1cc(Br)cc(Nc2nccc(-c3cnn4ncccc34)n2)c1 [GW810578] | 98.3 | 47 | 16 | 0 | 11 | 0 | 7 | 15 | 26 | 18
COc1ccc(Nc2nccc(N3CCC(NC(=O)c4cccc(C#N)c4)C3)n2)cc1 (stereo not shown) [GSK1379730] | 39 | 0 | 29 | 0 | 27 | 0 | 0 | 0 | 12 | 0
O=C(Nc1cccc(Oc2ccc3nccn3n2)c1)Nc1cccc(C(F)(F)F)c1 | 26 | 8 | 23 | 0 | 21 | 75 | 8 | 51 | 11 | 15
CCN1CCN(CCCC(=O)Nc2n[nH]c3nc(-c4ccc(O)cc4)c(Br)cc23)CC1 [SB-731579] | 77 | 74 | 0 | 71 | 0 | 0 | 6 | 0 | 0 | 0
COC(=O)Nc1nc2cc(Oc3ccc(NC(=O)Nc4cc(C(F)(F)F)ccc4Cl)cc3)ccc2[nH]1.Cl [GW697465] | 0 | 0 | 42 | 0 | 91 | 96.2 | 43 | 92 | 37 | 93.7
